This passage reports binding signal results from publication PMC11006913.

Substitutions are numbered along the chain they refer to.

What all share (assay): PBM; 200 nM protein, PBS
Common to all, as to details: dsDNA, one strand shown

Assay [1] addresses T1, NKX2-6 (Homo sapiens, UniProt A6NCS4 118-204).
T1 sequence: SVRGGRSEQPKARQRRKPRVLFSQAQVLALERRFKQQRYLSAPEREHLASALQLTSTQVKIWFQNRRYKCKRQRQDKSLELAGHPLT

For assay [2], the target named is T2, NKX2-6 (Homo sapiens, UniProt A6NCS4 118-204, F151L).
T2 sequence: T1 sequence with F34L

Assay [3] concerns the target NKX3-2 (Homo sapiens, UniProt P78367 192-278, P234S).
Assay [4] has as its target NKX3-2 (Homo sapiens, UniProt P78367 192-278).
Assay [5] deals with T3, PAX4 (Homo sapiens, UniProt O43316 9-242, R200Q).
T3 sequence: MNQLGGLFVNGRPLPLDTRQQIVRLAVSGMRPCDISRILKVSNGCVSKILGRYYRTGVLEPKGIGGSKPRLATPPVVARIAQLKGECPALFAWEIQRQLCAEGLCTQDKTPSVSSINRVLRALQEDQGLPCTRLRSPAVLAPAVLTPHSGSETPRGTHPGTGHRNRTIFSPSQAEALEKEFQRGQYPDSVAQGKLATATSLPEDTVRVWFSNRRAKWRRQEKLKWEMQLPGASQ

Assay [6] deals with T4, PAX4 (Homo sapiens, UniProt O43316 9-242, R227W).
T4 sequence: T3 sequence with Q192R, R219W

For assay [7], the target named is PITX2 (Homo sapiens, UniProt Q99697 72-157).
Assay [8] concerns the target CRX (Homo sapiens, UniProt O43186 26-111, R41L).
The target in assay [9] is PROP1 (Homo sapiens, UniProt O75360 56-141).
PROP1, sequence (O75360 56-141): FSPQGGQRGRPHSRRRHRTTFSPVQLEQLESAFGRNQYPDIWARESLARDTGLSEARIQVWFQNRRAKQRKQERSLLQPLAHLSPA
Assay [10] has as its target HOXD13 (Homo sapiens, UniProt P35453 263-343).

CRX, sequence (O43186 26-111 R41L): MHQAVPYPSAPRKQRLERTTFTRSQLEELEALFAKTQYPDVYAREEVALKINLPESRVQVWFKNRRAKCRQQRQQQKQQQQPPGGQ
HOXD13, sequence (P35453 263-343): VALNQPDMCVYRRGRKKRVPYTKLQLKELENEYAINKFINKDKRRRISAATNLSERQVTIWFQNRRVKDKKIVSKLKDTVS
NKX3-2 (Homo sapiens, UniProt P78367 192-278), sequence (P78367 192-278): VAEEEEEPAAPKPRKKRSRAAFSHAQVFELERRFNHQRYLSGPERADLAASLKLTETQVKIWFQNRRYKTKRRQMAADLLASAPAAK
NKX3-2 (Homo sapiens, UniProt P78367 192-278, P234S), sequence (P78367 192-278 P234S): as the sequence (P78367 192-278) above, with P43S counted along it

Consider CCGGGAAC, for which the binding signal in [1] is 9.33 upbm affinity estimate (log intensity, higher = more binding, comparable within an allelic series); in assay [2], 9.31 upbm affinity estimate (log intensity, higher = more binding, comparable within an allelic series); in assay [3], 10.5 upbm affinity estimate (log intensity, higher = more binding, comparable within an allelic series); in assay [4] it was 10.5 upbm affinity estimate (log intensity, higher = more binding, comparable within an allelic series). As to CCGGCACC, the binding signal in [1] is 9.34 upbm affinity estimate (log intensity, higher = more binding, comparable within an allelic series); in assay [2], 9.34 upbm affinity estimate (log intensity, higher = more binding, comparable within an allelic series). With AGACGCTG, the binding signal in [1] is 9.21 upbm affinity estimate (log intensity, higher = more binding, comparable within an allelic series); in assay [2], 9.48 upbm affinity estimate (log intensity, higher = more binding, comparable within an allelic series).

On to AACCGGAG, for which the binding signal in assay [1] was 9.55 upbm affinity estimate (log intensity, higher = more binding, comparable within an allelic series); in assay [2], 9.32 upbm affinity estimate (log intensity, higher = more binding, comparable within an allelic series). As for GTTCCACA, the binding signal in assay [1] was 9.21 upbm affinity estimate (log intensity, higher = more binding, comparable within an allelic series); in [2], 9.42 upbm affinity estimate (log intensity, higher = more binding, comparable within an allelic series). Consider AAATTAGA, for which the binding signal is 11.9 upbm affinity estimate (log intensity, higher = more binding, comparable within an allelic series) in assay [5] and 10.9 upbm affinity estimate (log intensity, higher = more binding, comparable within an allelic series) in assay [6].

As to GCATCGGC, the binding signal in assay [1] was 9.23 upbm affinity estimate (log intensity, higher = more binding, comparable within an allelic series); in [2] it was 9.43 upbm affinity estimate (log intensity, higher = more binding, comparable within an allelic series). On to AGACGGCC, for which the binding signal in assay [1] is 9.28 upbm affinity estimate (log intensity, higher = more binding, comparable within an allelic series); in [2], 9.16 upbm affinity estimate (log intensity, higher = more binding, comparable within an allelic series). Take ACCACCGT: the binding signal in assay [7] was 8.12 upbm affinity estimate (log intensity, higher = more binding, comparable within an allelic series).

On to ACCGGGGG, for which the binding signal in [1] is 9.31 upbm affinity estimate (log intensity, higher = more binding, comparable within an allelic series); in [2], 9.04 upbm affinity estimate (log intensity, higher = more binding, comparable within an allelic series). CGTCGGAC: the binding signal is 9.07 upbm affinity estimate (log intensity, higher = more binding, comparable within an allelic series) in assay [1] and 9.37 upbm affinity estimate (log intensity, higher = more binding, comparable within an allelic series) in [2].

For the sequence CGCGGACG, the binding signal in assay [1] is 9.09 upbm affinity estimate (log intensity, higher = more binding, comparable within an allelic series); in assay [2] it was 9.22 upbm affinity estimate (log intensity, higher = more binding, comparable within an allelic series). With AACACGCC, the binding signal was 9.5 upbm affinity estimate (log intensity, higher = more binding, comparable within an allelic series) in [1] and 9.31 upbm affinity estimate (log intensity, higher = more binding, comparable within an allelic series) in [2].

For AAGGGATT, the binding signal in assay [7] is 11.6 upbm affinity estimate (log intensity, higher = more binding, comparable within an allelic series). Turning to CGGATTTA, the binding signal is 12.3 upbm affinity estimate (log intensity, higher = more binding, comparable within an allelic series) in assay [7] and 12.3 upbm affinity estimate (log intensity, higher = more binding, comparable within an allelic series) in [8].

For the sequence CTAAATCC, the binding signal in assay [7] was 12.4 upbm affinity estimate (log intensity, higher = more binding, comparable within an allelic series). As to GGTTTATA, the binding signal is 10.5 upbm affinity estimate (log intensity, higher = more binding, comparable within an allelic series) in assay [7] and 7.99 upbm affinity estimate (log intensity, higher = more binding, comparable within an allelic series) in assay [9].

As for AATGAGTA, in assay [10], the binding signal is 10.8 upbm affinity estimate (log intensity, higher = more binding, comparable within an allelic series). Take CATCGACC: the binding signal in [7] is 8.07 upbm affinity estimate (log intensity, higher = more binding, comparable within an allelic series); in assay [3], 10.6 upbm affinity estimate (log intensity, higher = more binding, comparable within an allelic series); in assay [4], 10.6 upbm affinity estimate (log intensity, higher = more binding, comparable within an allelic series).

Turning to TATTGCGA, the binding signal in assay [10] is 10.6 upbm affinity estimate (log intensity, higher = more binding, comparable within an allelic series). The same measure, in the same setting: with ATCAATAC the figure was 10.5 upbm affinity estimate (log intensity, higher = more binding, comparable within an allelic series). In the case of CCGTACCC, the binding signal in assay [7] was 7.91 upbm affinity estimate (log intensity, higher = more binding, comparable within an allelic series). Regarding CGATTTAA, the binding signal in assay [10] is 10.9 upbm affinity estimate (log intensity, higher = more binding, comparable within an allelic series). For the sequence AATAATGC, the binding signal in [10] was 10.8 upbm affinity estimate (log intensity, higher = more binding, comparable within an allelic series). In the case of CGGAATCC, the binding signal in assay [7] was 10.1 upbm affinity estimate (log intensity, higher = more binding, comparable within an allelic series).

As to CGAGATTA, the binding signal is 12.3 upbm affinity estimate (log intensity, higher = more binding, comparable within an allelic series) in assay [7] and 12.4 upbm affinity estimate (log intensity, higher = more binding, comparable within an allelic series) in assay [8]. Regarding GCCGGATA, the binding signal in assay [7] is 9.58 upbm affinity estimate (log intensity, higher = more binding, comparable within an allelic series). In the case of GATAAGCC, the binding signal is 12.3 upbm affinity estimate (log intensity, higher = more binding, comparable within an allelic series) in [7] and 12.4 upbm affinity estimate (log intensity, higher = more binding, comparable within an allelic series) in assay [8]. Consider ACGATATA, for which, in assay [10], the binding signal is 10.9 upbm affinity estimate (log intensity, higher = more binding, comparable within an allelic series). On the same count and under the same terms, the result for GTTAAAGA reads 10.8 upbm affinity estimate (log intensity, higher = more binding, comparable within an allelic series). For the sequence TGGCTTAA, the binding signal in assay [7] is 12.3 upbm affinity estimate (log intensity, higher = more binding, comparable within an allelic series); in [8], 11.5 upbm affinity estimate (log intensity, higher = more binding, comparable within an allelic series). With TATTTAGA, the binding signal in assay [10] is 10.6 upbm affinity estimate (log intensity, higher = more binding, comparable within an allelic series).

Consider ACTTAATC, for which the binding signal in assay [7] is 12.3 upbm affinity estimate (log intensity, higher = more binding, comparable within an allelic series); in assay [8] it was 12.4 upbm affinity estimate (log intensity, higher = more binding, comparable within an allelic series).
